PubChem BioAssay AID1985 (Southern Research Specialized Biocontainment Screening …, 2009)
The whole screen tested about 2,300 compounds, of which about 1,000 (43%) were called active. The rule behind the calls is not given here. So high a share suggests a set chosen from earlier hits. The list shows a part of the results. Results with a measured potency or affinity are listed apart.

Experiment: modified counter assay using GFP fluorescence, PhoP regulon inhibitor project, dose response (AID 1985)
Conditions: S. Typhi, 4 h; series mostly up to 150 µM

Row | SMILES | outcome
1 | CC1CC(C)CN(S(=O)(=O)c2ccc3c(c2)oc(=O)n3CC(=O)N(C)Cc2ccccc2)C1 (stereo not given) | inactive
2 | COc1ccccc1Nc1nc(Cl)c(C=O)s1 | inactive
3 | c1ccc2c(c1)CCc1ccccc1C2=C1CCNCC1 | inactive
4 | COc1ccc(Cn2nnnc2C(c2cc3ccc(OC)cc3[nH]c2=O)N2CCC(C)CC2)cc1 (stereo not given) | inactive
5 | Clc1ccc(CN2CCN(/N=C/c3ccco3)CC2)cc1 | inactive
6 | CCOc1ccc(N2C(=O)S/C(=C\c3ccc(O)c(OC)c3)C2=O)cc1 | inactive
7 | Fc1ccc(NC(=S)Nc2cc(-c3ccccc3)[nH]n2)cc1Cl | inactive
8 | C/[N+]([O-])=C1\Cc2ccccc2C1=O | inactive
9 | COc1ccc(CCN(C(=O)C(F)(F)F)C(C(=O)NC2CCCC2)c2cccs2)cc1 (stereo not given) | inactive
10 | O=C(O)c1cccc(NC2=Nc3cccc4cccc2c34)c1 | inactive
11 | Cc1cc(C)c2c(N)c(C(=O)c3ccc(Cl)c(Cl)c3)sc2n1 | inactive
12 | COc1ccc(Cl)cc1N(C)C(=O)CCNC(=O)Cn1cnc2ccccc2c1=O | inactive
13 | COc1ccc(Nc2cc(C)nc(NCc3ccccc3)n2)cc1 | inactive
14 | Cc1cc(N2CCC(C)CC2)nc(NCc2ccccc2)n1 | inactive
15 | CN(C)C=NC(=O)c1cc(C(=O)c2ccc(Cl)cc2Cl)c[nH]1 | inactive
16 | CCN(CC)CCN(C(=O)c1cccc([N+](=O)[O-])c1)c1nc2ccc(OC)cc2s1 | inactive
17 | C=CCOc1ccc(Cl)cc1CNC1CCCC1 | inactive
18 | O=C(COc1ccc(Br)cc1CNCCc1ccccc1)NCc1ccccc1 | inactive
19 | CC(=O)c1c(C)[nH]c(C(=O)OCC(=O)NCC(C)C)c1C | inactive
20 | Cc1c(CN(C)C)c2c(n1Cc1ccccc1)C(=O)c1ccc(Br)cc1-2 | inactive
21 | NC(=O)c1ccc[n+]([C@H]2O[C@@H](COP(=O)([O-])OP(=O)(O)OC[C@H]3O[C@@H](n4cnc5c(N)ncnc54)[C@H](O)[C@@H]3O)[C@H](O)[C@@H]2O)c1 | inactive
22 | CCOC(=O)C(NC(=O)c1cccnc1)(Nc1cccc(C)n1)C(F)(F)F (stereo not given) | inactive
23 | Cn1c(=O)c(=O)n(C)c2cc(S(=O)(=O)N3CCc4ccccc43)ccc21 | inactive
24 | COc1ccc(-c2nc3cc(NC(=O)Cc4ccc(OC)c(OC)c4)ccc3o2)cc1 | inactive
25 | COC(=O)c1cc2oc(C)cc2n1CC(=O)Nc1ccc(C)c(C)c1 | inactive

Row | SMILES | outcome
26 | CC(C)OC(=O)Cn1c(=O)sc2ccccc21 | inactive
27 | CC(=O)Nc1ccccc1-c1nc2ccc(C(=O)N3CCN(c4cc(C)ccc4C)CC3)cc2[nH]c1=O | inactive
28 | COc1ccc(Cl)cc1C(=O)C1CCCN(CCO)C1 (stereo not given) | inactive
29 | COc1c(Br)cc2c(C)c(C(=O)N3CCOCC3)oc2c1Br | inactive
30 | CCCCCCOc1ccc(CN2CCN(CC)CC2)cc1 | inactive
31 | CCCN(CCC)c1nc(C)cc(C(C#N)c2nc3ccccc3o2)n1 (stereo not given) | inactive
32 | CN(CC(=O)NCc1ccncc1)S(=O)(=O)c1ccccc1 | inactive
33 | O=c1cc(-c2ccc(Cl)cc2)[nH][nH]1 | inactive
34 | Cc1cc(N=Nc2ccccc2)c(NCC(O)C(O)C(O)CO)cc1C (stereo not given) | inactive
35 | O=C1c2ccccc2C(=O)N1CCCP(=O)(O)CCc1ccccc1 | inactive
36 | Cc1ccc(C)c(N/C(N)=N/c2nc(C)cc(C)n2)c1 | inactive
37 | Cc1cc(C)c(-n2nnnc2SC(C)C)c(C)c1 | inactive
38 | Cc1ccccc1N1C(N)=NC(N)=NC1(C)C | inactive
39 | COc1cc(/C=N/N(C)S(=O)(=O)c2ccc(C)cc2)cc([N+](=O)[O-])c1O | inactive
40 | COc1ccccc1CNC(=O)Cn1c(=O)oc2cc(S(=O)(=O)N3CCCC3)ccc21 | inactive
41 | CCCCN1/C(=C/c2cccc[n+]2C)Sc2cc(NC(C)=O)ccc21 | inactive
42 | CCCCc1cc(=O)oc2cc(C)c(CN3CCCC3)c(O)c12 | inactive
43 | O=C(NC(O)C(=O)c1ccccc1)c1ccc(F)cc1 (stereo not given) | inactive
44 | O=C(/C=C/c1ccc(Cl)cc1Cl)NCc1ccncc1 | inactive
45 | COc1ccccc1/C=C/C(=O)Nc1cccc(C(C)=O)c1 | inactive
46 | Cc1ccc(N2C(N)=C(C#N)C(c3cccnc3)C3=C2CC(C)(C)CC3=O)cc1 (stereo not given) | inactive
47 | COc1cc(CNC2CCCC2)cc(Cl)c1OCc1ccccc1Cl | inactive
48 | CCOc1cc(CNC(C)(C)CO)cc(Br)c1OCc1ccc(Cl)cc1Cl | inactive
49 | OCCCCNCc1ccc(OCc2ccccc2Cl)cc1 | inactive
50 | CCOC(=O)c1c(C)[nH]c(C(=O)CN2C(=O)NC(C)(c3ccc4ccccc4c3)C2=O)c1C (stereo not given) | inactive

Row | SMILES | outcome
51 | Cc1cc(=O)oc2ccc(OCC(=O)N3CCC(C)CC3)cc12 | inactive
52 | O=C(O)COc1ccc(F)cc1Br | inactive
53 | O=C(COc1ccc(Cl)cc1)N1CCN(C2CCCC2)CC1 | inactive
54 | CC1CC1C(=O)Nc1nc2ccc(S(C)(=O)=O)cc2s1 (stereo not given) | inactive
55 | CCOC(=O)Cc1csc(NC(=O)c2ccc(S(=O)(=O)N3CCCC3)cc2)n1 | inactive
56 | Cc1ccc(-c2nc(C(=O)NCCCN(C)C)cc3c2[nH]c2ccccc23)cc1 | inactive
57 | O=C(Cn1cnc2cc([N+](=O)[O-])ccc2c1=O)Nc1ccccc1Cl | inactive
58 | O=C(Nc1nccs1)c1ccc(Cl)cc1[N+](=O)[O-] | inactive
59 | O=C(NCCCN1CCOCC1)C(C(=O)c1ccccc1)n1ccccc1=O (stereo not given) | inactive
60 | CCCCNC(=S)Nc1ccc([N+](=O)[O-])cc1 | inactive
61 | COc1cc(CNc2ccc(N3CCN(C(C)=O)CC3)cc2)ccc1OCc1ccccc1 | inactive
62 | COc1cc(CNCCc2c[nH]c3ccccc23)ccc1OCc1ccccc1F | inactive
63 | COc1ccc(CNCCc2c[nH]c3ccccc23)c(OC)c1C | inactive
64 | O=C(Cn1c(C(F)(F)F)nc2ccccc21)NCCCN1CCOCC1 | inactive
65 | Cc1ccc(S(=O)(=O)N(Cc2n[nH]c(=S)n2-c2ccccc2)c2ccccc2)cc1 | inactive
66 | COc1ccccc1OCc1nnc(SCC(=O)NCc2ccco2)n1Cc1ccco1 | inactive
67 | O=C(Nc1ccc(Br)cc1)N1CCCCC1 | inactive
68 | O=C(Cn1nc(Cl)nc1Cl)c1ccc([N+](=O)[O-])cc1 | inactive
69 | CCn1c(CNC(=O)c2ccc(OC)cc2)nnc1SC | inactive
70 | COc1ccc(C(=O)NNS(=O)(=O)c2ccccc2)cc1OC | inactive
71 | CN(C)S(=O)(=O)c1cccc(NC(=O)c2cnccn2)c1 | inactive
72 | COc1cc(C(=O)NC(=S)Nc2cccc3nc(C)ccc23)cc(OC)c1OC | inactive
73 | CCOc1ccc2nnnn2n1 | inactive
74 | COc1ccc2c(c1)cc1n2CCN=C1N | inactive
75 | CCC(C)(C)NC(=O)COc1ccc(C(=O)c2ccccc2)cc1 | inactive

Row | SMILES | outcome
76 | Cc1ccc(OCC(=O)N2CCN(S(C)(=O)=O)CC2)cc1 | inactive
77 | COCCCNC(=O)c1cc(OC)c(OC)c(OC)c1 | inactive
78 | CCOCCCNC(=O)C(c1ccc(OC)cc1)N(Cc1cccs1)C(=O)c1ccccn1 (stereo not given) | inactive
79 | Cc1oc2nc(SCCCC(=O)NCCCO)nc(N)c2c1C | inactive
80 | COc1cc(C(=O)Nc2ccc3c(c2)OCCO3)ccc1OC(C)C | inactive
81 | CCCC(C(=O)NCC1CCCO1)N(Cc1ccco1)C(=O)CNS(=O)(=O)c1ccc(F)cc1 (stereo not given) | inactive
82 | O=C1c2ccccc2C(=O)N1CCC(c1ccccc1)c1ccco1 (stereo not given) | inactive
83 | O=c1oc2ccccc2c(O)c1C(c1ccccn1)c1c(O)c2ccccc2oc1=O | inactive
84 | O=C(NC(=O)c1ccccc1)OCC1CCCN2CCCCC12 (stereo not given) | inactive
85 | S=C(Nc1ccccc1Cl)N(Cc1ccccc1)Cc1ccccn1 | inactive
86 | O=C(CC(=O)NCc1ccccc1)NCc1ccccc1 | inactive
87 | Cc1cc(C)c2nc(/N=C(\N)NC(=O)c3ccccc3)nc(C)c2c1 | inactive
88 | O=C(c1cccs1)N1CCN(S(=O)(=O)c2ccccc2)CC1 | inactive
89 | CC(C)(C)c1ccc(C(=O)NNC(=O)Cc2ccccc2)cc1 | inactive
90 | Cc1cc(C(=O)Nc2cccnc2)on1 | inactive
91 | CCOC(=O)c1ccc(NC(=O)c2cc3c(s2)CCC3)cc1 | inactive
92 | O=C(CCCc1ccccc1)Nc1cccnc1 | inactive
93 | Cc1cc(C)c([C@@H]2C[C@H]3CN(C4CCCC4)C(=O)[C@]34CCCN24)c(-n2cccn2)c1 | inactive
94 | CC(C)(C)c1ccc(OCCCNC2CCCC2)cc1 | inactive
95 | O=C(CCCOc1ccc(Cl)cc1Cl)NNC(=O)C1CCC1 | inactive
96 | CCCOc1ccc(C(=O)NNC(=S)NC(=O)c2ccco2)cc1 | inactive
97 | CSCCC(NC(=O)c1ccc(Br)cc1)C(=O)O (stereo not given) | inactive
98 | CCOc1ccc(NC(=O)c2ccc(N)cc2)cc1 | inactive
99 | Cc1ccc(CCNC(=O)C2CCN(S(=O)(=O)N3CCCC3)CC2)cc1 | inactive
100 | O=C1C=C(c2ccc(Cl)cc2)C(=O)N1Nc1ccccc1 | inactive

Row | SMILES | outcome
101 | CCCn1c(SCc2ccc(Cl)cc2)nc2c1c(=O)[nH]c(=O)n2C | inactive
102 | CN1CCCN(C(c2ccccc2)c2ccc(Cl)cc2)CC1 (stereo not given) | inactive
103 | Cc1c(C(=O)Nc2ccncc2)sc2nc(-c3ccc(F)cc3)cn12 | inactive
104 | COc1ccccc1CNC(=O)COC(=O)CCC(=O)c1cccs1 | inactive
105 | COc1cccc(CNc2nn[nH]n2)c1OC | inactive
106 | Clc1ccc(CNCc2cccs2)cc1Cl | inactive
107 | Fc1ccc(NC(=S)NCc2ccccc2Cl)cc1 | inactive
108 | Fc1ccccc1CSc1ccc(-c2ccco2)nn1 | inactive
109 | O=C(O)CCSCc1ccccc1F | inactive
110 | COc1ccc2[nH]cc(CC(=O)O)c2c1 | inactive
111 | COc1ccc(C2=NN3C(C2)c2ccccc2OC3c2cccs2)cc1 (stereo not given) | inactive
112 | O=C(CSc1cccc2cccnc12)Nc1ccc(S(=O)(=O)N2CCOCC2)cc1 | inactive
113 | O=C(O)COc1ccccc1/C=N/NC(=O)c1cccc(S(=O)(=O)N2CCOCC2)c1 | inactive
114 | O=[N+]([O-])c1ccc(-c2cnc(NO)nc2)cc1 | inactive
115 | Cn1c(-c2ccc(Cl)cc2)cnc1N | inactive
116 | COc1cccc(C(=O)N(CN2CCCC2=O)c2cc(C)on2)c1 | inactive
117 | N#Cc1ccc(C2=NC(C(F)(F)F)(C(F)(F)F)c3c(n(Cc4ccco4)c(=O)[nH]c3=O)N2)cc1 | inactive
118 | COc1ccc(NC(=O)C2CCCN(C(=O)NC3CCCCC3)C2)cc1OC (stereo not given) | inactive
119 | Cc1ccc(S(=O)(=O)NCC(=O)OCN2C(=O)c3ccccc3C2=O)cc1 | inactive
120 | CCN1CCN(c2nc3ccccc3nc2C(C#N)S(=O)(=O)c2ccc(C)cc2)CC1 (stereo not given) | inactive
121 | COc1ccc(-c2cc(=NCC(=O)O)c3ccccc3o2)cc1 | inactive
122 | CCOC(=O)C(NC(C)=O)(Nc1cccc(F)c1)C(F)(F)F (stereo not given) | inactive
123 | O=C(Nc1cccc(F)c1)NC1CCCCC1 | inactive
124 | CC(=O)Nc1cccc(NC(=O)Nc2ccc(C)c(Cl)c2)c1 | inactive
125 | Cc1nc(NC2=NCN(CCCN3CCOCC3)CN2)nc2c(C)cccc12 | inactive
